Experiment [1] is described as follows: Viability qHTS for spleen associated tyrosine kinase inhibitor (SYKi) naive MV4-11 cells (AID 1963823). Note: nearly all actives have a fitted effect of over 40% in size. Note: potency is the fitted concentration of half-maximal effect. A digest of the protocol: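 CellTiter-Glo luminescence, 10 min room-temperature incubation, gave viability. Cells: naive MV4-11 (500/well), treated 72 hr at 37 C, 5% CO2.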
(In general: In qHTS, concentration-response curves come from the screen itself.)

Experiment [2] can be described thus: Viability qHTS for spleen associated tyrosine kinase inhibitor (SYKi) drug resistant MV4-11 cells (AID 1963824). Note: nearly all actives have a fitted effect of over 35% in size. Note: potency is the fitted concentration of half-maximal effect. A digest of the protocol: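 SYK inhibitor-resistant MV4-11 AML cells, 500 per well, added to predispensed compounds and incubated 72 hr at 37 C, 5% CO2. Viability measured by CellTiter-Glo luminescence after 10 min at room temperature.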
Experiment [3] is described as follows: Quantitative highthroughput screen to assess conditional lethalithy of NOMO1 cells grown in RPMI1640 with untreated serum (RPMI+s) (AID 1963876).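 For Viability: 100% = DMSO wells and 0% = empty wells without cells.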 Note: nearly all actives have a fitted effect of over 35% in size. Note: potency is the fitted concentration of half-maximal effect. The essentials: (§1)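 Each medium arm—HPLM with 10% dialyzed FBS, or RPMI1640 with 5 mM glucose and 10% untreated or dialyzed FBS—was screened against an 11-point, 3-fold compound titration for 48 h at 37 °C, with CellTiter-Glo luminescence as endpoint.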

Experiment [4] in a line: Quantitative highthroughput screen to assess conditional lethalithy of P12 Ichikawa cells grown in Human Plasma-Like Medium with dialyzed fetal bovine serum (HPLM+ds) (AID 1963879). For Viability: series mostly up to about 46 µM. Note: nearly all actives have a fitted effect of over 35% in size. Note: potency is the fitted concentration of half-maximal effect. The conditions noted are these: Potency: viability. The essentials: as §1
Experiment [5] is described as follows: Quantitative highthroughput screen to assess conditional lethalithy of P12 Ichikawa cells grown in RPMI1640 with dialyzed fetal bovine serum (RPMI+ds) (AID 1963880).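 For Viability: 100% = DMSO wells and 0% = empty wells on each plate.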 Note: nearly all actives have a fitted effect of over 35% in size. Note: potency is the fitted concentration of half-maximal effect. The conditions noted are these: Potency: P12-Ichikawa viability. A digest of the protocol: as §1
The nature of experiment [6]: Quantitative highthroughput screen to assess conditional lethalithy of P12 Ichikawa cells grown in RPMI1640 with untreated serum (RPMI+s) (AID 1963881).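 For Viability: series mostly up to about 46 µM; 100% = DMSO wells and 0% = empty wells without cells.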 Note: nearly all actives have a fitted effect of over 35% in size. Note: potency is the fitted concentration of half-maximal effect. The conditions noted are these: Potency: viability. A digest of the protocol:
as §1

Experiment [7] is described as follows: Quantitative highthroughput screen to assess conditional lethalithy of SEM cells grown in Human Plasma-Like Medium with dialyzed fetal bovine serum (HPLM+ds) (AID 1963882). For Viability: series mostly up to about 46 µM. Note: nearly all actives have a fitted effect of over 35% in size. Note: potency is the fitted concentration of half-maximal effect. A digest of the protocol: as §1
A short description of experiment [8]: Quantitative highthroughput screen to assess conditional lethalithy of SEM cells grown in RPMI1640 with unreated serum (RPMI+s) (AID 1963883).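 For Viability: 100% = DMSO wells and 0% = empty wells without cells.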 Note: nearly all actives have a fitted effect of over 35% in size. Note: potency is the fitted concentration of half-maximal effect. The essentials:
as §1

A short description of experiment [9]: Quantitative highthroughput screen to assess conditional lethalithy of SEM cells grown in RPMI1640 with dialyzed fetal bovine serum (RPMI+ds) (AID 1963884).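 For Viability: series mostly up to about 46 µM; 100% = DMSO control wells and 0% = empty wells without cells.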 Note: nearly all actives have a fitted effect of over 35% in size. Note: potency is the fitted concentration of half-maximal effect. The essentials:
as §1

Experiment [10] is described as follows: Cellular viability qHTS for adrenocortical cancer (ACC) cell line NCI-H295R (AID 1963990).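 For activity change, negative = viability loss: 0% = DMSO only wells and -100% = full killing with cytotoxic reference compound.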 Note: nearly all actives have a fitted effect of over 60% in size. Note: potency is the fitted concentration of half-maximal effect. The essentials:
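Compound titrations (up to 46 uM final) are applied to NCI-H295R cultures for 48 h at 37C. Viable cell number is estimated by CellTiter-Glo signal, normalised to DMSO and doxorubicin controls.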

Experiment [11] in a line: Cellular viability qHTS for adrenocortical cancer (ACC) cell line SW-13 (AID 1963989).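 For activity (max response): cells grown in serum-free medium with ITS supplement; % is set by controls: 0 for no effect and ±100 for the full control effect.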 Note: nearly all actives have a fitted effect of over 65% in size. Note: potency is the fitted concentration of half-maximal effect. The conditions noted are these: SW-13 ACC cells viability, CellTiter-Glo, 48 h; activity (max response): active compounds read low. A digest of the protocol:
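48 h treatment, SW-13 in ITS/DMEM serum-free; doses up to 46 uM; readout CellTiter-Glo luminescence; curve fit four-parameter logistic.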

A short description of experiment [12]: Quantitative highthroughput screen to assess conditional lethalithy of NOMO1 cells grown in RPMI1640 with dialyzed fetal bovine serum (RPMI+ds) (AID 1963877).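 Note: series mostly up to about 46 µM; 100% = DMSO control wells and 0% = empty wells; nearly all actives have a fitted effect of over 30% in size.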 The essentials: as §1
Experiment [13] is described as follows: Quantitative highthroughput screen to assess conditional lethalithy of NOMO1 cells grown in Human Plasma-Like Medium with dialyzed fetal bovine serum (HPLM+ds) (AID 1963878). A digest of the protocol: as §1

Several values for one entry are separate records, joined by “and”; a condition that tells them apart may be missing. Equal entries are not always repeated. Records with an inconclusive call do not appear. Unmarked numbers belong to inactive results. Activity calls are given as the source filed them. Calls come from the whole dose curve; as a rule, active = well fitted curve in the direction sought with a large enough effect; inconclusive = small, poorly fitted or top-dose-only effect, or another doubt; inactive = no such curve, though single readings can be large; an effect the other way counts as inactive or inconclusive.

As for `CC[C@H](C)n1cc(C)c2c(C(=O)NCc3c(C)cc(C)[nH]c3=O)cc(-c3ccc(N4CCNCC4)nc3)cc21`, the Potency in experiment [1] was 7.42 µM (active); in experiment [2], 10.5 µM (active); in [10], 28.2 µM (active). Besides, the Potency result in [3], in experiment [4], in experiment [5], in experiment [6], in experiment [7] and in experiment [8] was “inactive” each time. For the same compound, the Potency result in experiment [9] is “inactive”.
For the compound `N#Cc1c(NC(=O)c2cccc3ccccc23)sc2c1CCCC2`, the Potency is 0.116 µM (active) in [1]; 0.186 µM (active) in experiment [2]; 0.935 µM (active) in experiment [3]; 0.662 µM (active) in experiment [6]; 0.469 µM (active) in experiment [7]; 0.418 µM (active) in experiment [8]. For the same compound, the values for the Potency in experiment [9], in experiment [11] and in experiment [10] were 0.372 µM (active), 0.282 µM (active) and 0.562 µM (active), respectively.
As for `CCC[C@H](N[C@@H](C)C(=O)N1[C@@H]2CCCC[C@H]2C[C@H]1C(=O)O)C(=O)OCC`, the Potency entry in experiment [1], in [2], in experiment [7], in experiment [9] and in experiment [10] was “inactive” in each case. The Potency in [3] was 13.2 µM (active). The activity (max response) in experiment [11] was 2.75%.
Regarding `CCOc1ccc(Nc2nc(-c3c(C)nc4ccccn34)cs2)cc1`, the Potency in experiment [1] is 41.1 nM (active) and 33.2 nM (active); in experiment [2], 41.1 nM (active) and 29.5 nM (active); in experiment [3] it was 0.0833 µM (active); in experiment [6], 0.059 µM (active); in experiment [8], 0.0469 µM (active); in experiment [9], 0.105 µM (active). Moreover, the Potency in experiment [10] is 0.708 µM (active).
As to `CC(C)(S)[C@@H](N)C(=O)O`, in [1], the viability (% of control) was 88.9% [at 4.97 µM]. In experiment [2], the viability, % of control is 89% [at 4.97 µM]. Besides, the Potency result in experiment [3], in [4], in [5] and in experiment [6] was “inactive” throughout. For the same compound, the activity (max response) in experiment [11] is 0.215%. Moreover, in experiment [10], the activity change, negative = viability loss is -1.21% [at 3.81 µM].
For the compound `CC(C(=O)O)c1ccc2c(c1)CC(=O)c1ccccc1S2` (stereo not given), the Potency entry in experiment [1], in [2], in [8], in experiment [9] and in experiment [10] was “inactive” in each case. Moreover, the Potency was 7.43 µM (active) in experiment [3], 10.5 µM (active) in [5] and 9.35 µM (active) in experiment [6].
`NC1(C(=O)N[C@@H](CCO)c2ccc(Cl)cc2)CCN(c2ncnc3[nH]ccc23)CC1`: the Potency in experiment [1] is 0.461 µM (active); in experiment [2], 0.651 µM (active); in experiment [3] it was 10.5 µM (active); in experiment [8], 3.32 µM (active); in [10], 5.62 µM (active). The activity (max response) in experiment [11] was -21.3%.
Consider `O=c1c(O)c(-c2ccc(O)c(O)c2)oc2cc(O)ccc12`, for which the Potency in experiment [1] is 13.2 µM (active); in [2] it was 5.8 µM (active) and 9.34 µM (active); in experiment [9] it was 23.5 µM (active). Besides, the Potency entry in experiment [3] and in [10] was “inactive” throughout. Further, in experiment [11], the activity (max response) is 0.454%.
For `FC(F)(F)c1ccc(CNc2ccc(Cc3c[nH]c4ncc(Cl)cc34)cn2)cn1`, the Potency was 146 nM (active) and 417 nM (active) in [1]; 366 nM (active) and 833 nM (active) in experiment [2]; 2.34 µM (active) in experiment [3]; 0.295 µM (active) in [4]; 3.31 µM (active) in experiment [5]; 3.71 µM (active) in experiment [6]. The Potency is 1.86 µM (active) in experiment [7], 0.132 µM (active) in experiment [8] and 1.48 µM (active) in experiment [9]. In addition, the Potency entry in experiment [10] is “inactive”.
As to `CC(=O)O[C@H]1C(=O)[C@@]2(C)C([C@H](OC(=O)c3ccccc3)[C@]3(O)C[C@H](OC(=O)[C@H](O)[C@@H](NC(=O)c4ccccc4)c4ccccc4)C(C)=C1C3(C)C)[C@]1(OC(C)=O)CO[C@@H]1C[C@@H]2O` (stereo not given in full), the Potency in [1] was 5.1 nM (active) and 8.3 nM (active); in experiment [2] it was 3.6 nM (active) and 7.4 nM (active); in experiment [3], 0.0013 µM (active); in experiment [10], 0.1 µM (active).
As for `CNC1CCC(N(Cc2cccc(-c3ccncc3)c2)C(=O)c2sc3c(F)ccc(F)c3c2Cl)CC1` (stereo not given), the Potency is 2.63 µM (active) and 8.2 µM (active) in experiment [1]; 8.33 µM (active) and 7.31 µM (active) in experiment [2]; 10 µM (active) in experiment [11]; 7.08 µM (active) in [10]. Moreover, the Potency result in [3] was “inactive”.
Take `NC(=O)[C@@H](CCC(F)(F)F)N(Cc1ccc(-c2ncon2)cc1F)S(=O)(=O)c1ccc(Cl)cc1`: the Potency in [1] was 20.9 µM (active); in experiment [2], 18.6 µM (active); in [7], 23.5 µM (active); in experiment [8], 16.6 µM (active); in experiment [9], 18.7 µM (active); in [11], 28.2 µM (active). Also, the Potency result in [3] is “inactive”.
As to `CN1CCN(c2ncc(-c3cc(Cl)cc(Cl)c3Cl)c(N)n2)CC1`, the Potency in experiment [1] is 16.6 µM (active); in experiment [2], 16.6 µM (active); in experiment [3] it was 0.332 µM (active); in experiment [4], 2.64 µM (active); in experiment [5] it was 3.72 µM (active); in experiment [10], 22.4 µM (active). The Potency result in experiment [7], in experiment [8] and in experiment [9] was “inactive” throughout.
As to `Cc1cccc(-c2[nH]c(C(C)(C)C)nc2-c2ccc3nccnc3c2)n1`, the Potency in experiment [1] was 20.9 µM (active) and 3.26 µM (active); in experiment [2], 18.6 µM (active) and 1.3 µM (active); in experiment [7], 23.5 µM (active); in experiment [8], 20.9 µM (active); in [9], 18.7 µM (active). Moreover, the Potency result in experiment [3], in [5] and in [10] was “inactive” each time.
As for `COc1cc2ncn(-c3cc(OCc4ccccc4C(F)(F)F)c(C(N)=O)s3)c2cc1OC`, the Potency was 355 nM (active) and 662 nM (active) in experiment [1]; 282 nM (active) and 263 nM (active) in experiment [2]; 2.64 µM (active) in [3]; 1.32 µM (active) in experiment [4]; 2.35 µM (active) in experiment [5]; 2.09 µM (active) in experiment [6]. The values for the Potency in [8], in experiment [9] and in [11] were 2.09 µM (active), 2.64 µM (active) and 1.26 µM (active), respectively.
Consider `Cc1cc2cc3c(C)cc(=O)oc3c(C)c2o1`, for which the Potency entry in [1], in experiment [2], in [12], in experiment [13], in [4] and in [5] was “inactive” each time. For the same compound, the Potency result in experiment [6], in experiment [7], in [8], in experiment [9] and in [10] was “inactive” in each case. Also, in experiment [11], the activity (max response) was 0.204% and 7.11%.

For the origin of these results see PubChem BioAssay (NCATS).
